# From PubChem BioAssay AID1159580 (chemical genetic matrix, 2015)
# In all, about 5,500 compounds went through this assay and about 2,000 (36%) were called active. Another 18% or so got no clear call; they are omitted. This is one part of the list. A number with no mark means an inactive call. Rule as the data show it: active = normalized growth mostly below about 0.91 (no sharp cut-off); inconclusive = no clear call, values can overlap the other calls; inactive = mostly above about 0.92.
# Assay: chemical genetic growth profiling, strain panel (AID 1159580);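 also: tested at 20 µM; growth read once vehicle control cultures reached saturation at 30 °C; 1 = growth at the plate median or of vehicle wells; lower values mean less growth of the strain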
# Conditions: S. cerevisiae deletion strains, growth OD
compound,measurement,setting,value
Cc1c(C(=O)N2CCCCC2)cc(-c2ccccc2)n1-c1ccccc1,normalized growth,"locus YAR019C, strain CDC15, hits give low values",0.964
same,normalized growth,"locus YBL105C, strain PKC1, hits give low values",0.975
same,normalized growth,"locus YBR135W, strain CKS1, hits give low values",0.969
same,normalized growth,"locus YBR136W, strain MEC1, hits give low values",0.969
same,normalized growth,"locus YBR160W, strain CDC28, hits give low values",0.959
same,normalized growth,"locus YDL017W, strain CDC7, hits give low values",0.973
same,normalized growth,"locus YDL028C, strain MPS1, hits give low values",0.946
same,normalized growth,"locus YDL101C, strain DUN1, hits give low values",0.969
same,normalized growth,"locus YDL108W, strain KIN28, hits give low values",0.968
same,normalized growth,"locus YDL132W, strain cdc53, hits give low values",0.973
same,normalized growth,"locus YDL214C, strain PRR2, hits give low values",0.908
same,normalized growth,"locus YDR052C, strain DBF4, hits give low values",0.983
same,normalized growth,"locus YDR054C, strain cdc34, hits give low values",0.968
same,normalized growth,"locus YDR226W, strain ADK1, hits give low values",0.962
same,normalized growth,"locus YDR477W, strain SNF1, hits give low values",0.908
same,normalized growth,"locus YER123W, strain YCK3, hits give low values",0.896
same,normalized growth,"locus YER133W, strain GLC7, hits give low values",0.924
same,normalized growth,"locus YFL009W, strain cdc4, hits give low values",0.952
same,normalized growth,"locus YFL029C, strain CAK1, hits give low values",0.967
same,normalized growth,"locus YFR003C, strain YPI1, hits give low values",0.976
same,normalized growth,"locus YFR019W, strain FAB1, hits give low values",0.944
same,normalized growth,"locus YFR028C, strain CDC14, hits give low values",0.968
same,normalized growth,"locus YGR040W, strain KSS1, hits give low values",0.897
same,normalized growth,"locus YGR052W, strain FMP48, hits give low values",0.947
same,normalized growth,"locus YGR092W, strain DBF2, hits give low values",0.855
same,normalized growth,"locus YHR030C, strain SLT2, hits give low values",0.676 (active)
same,normalized growth,"locus YHR079C, strain IRE1, hits give low values",0.822
same,normalized growth,"locus YHR082C, strain KSP1, hits give low values",0.901
same,normalized growth,"locus YHR205W, strain SCH9, hits give low values",0.828
same,normalized growth,"locus YIL147C, strain SLN1, hits give low values",0.951
same,normalized growth,"locus YJL095W, strain BCK1, hits give low values",0.837
same,normalized growth,"locus YJL128C, strain PBS2, hits give low values",0.922
same,normalized growth,"locus YJL157C, strain FAR1, hits give low values",0.933
same,normalized growth,"locus YJR016C, strain ILV3, hits give low values",0.975
same,normalized growth,"locus YJR066W, strain TOR1 (second series), hits give low values",0.912
same,normalized growth,"locus YJR066W, strain TOR1, hits give low values",0.843
same,normalized growth,"locus YKL048C, strain ELM1, hits give low values",0.928
same,normalized growth,"locus YKL067W, strain YNK1, hits give low values",0.916
same,normalized growth,"locus YKL101W, strain HSL1, hits give low values",0.884
same,normalized growth,"locus YKL193C, strain SDS22, hits give low values",0.969
same,normalized growth,"locus YKL203C, strain TOR2, hits give low values",0.981
same,normalized growth,"locus YLR113W, strain HOG1, hits give low values",0.787 (active)
same,normalized growth,"locus YLR133W, strain CKI1, hits give low values",0.921
same,normalized growth,"locus YLR403W, strain SFP1, hits give low values",0.905
same,normalized growth,"locus YML070W, strain DAK1, hits give low values",0.898
same,normalized growth,"locus YMR001C, strain CDC5, hits give low values",0.944
same,normalized growth,"locus YMR205C, strain PFK2 (second series), hits give low values",0.934
same,normalized growth,"locus YMR277W, strain FCP1, hits give low values",0.943
same,normalized growth,"locus YNL006W, strain LST8, hits give low values",0.965
same,normalized growth,"locus YNL020C, strain ARK1, hits give low values",0.921
same,normalized growth,"locus YNL161W, strain CBK1, hits give low values",0.972
same,normalized growth,"locus YNL183C, strain NPR1, hits give low values",0.942
same,normalized growth,"locus YNL207W, strain RIO2, hits give low values",0.974
same,normalized growth,"locus YNL222W, strain SSU72, hits give low values",0.949
same,normalized growth,"locus YNL307C, strain MCK1 (second series), hits give low values",0.881
same,normalized growth,"locus YOL078W, strain AVO1, hits give low values",0.974
same,normalized growth,"locus YOL136C, strain PFK27, hits give low values",0.88
same,normalized growth,"locus YOR061W, strain CKA2, hits give low values",0.918
same,normalized growth,"locus YOR119C, strain RIO1, hits give low values",0.932
same,normalized growth,"locus YOR231W, strain MKK1, hits give low values",0.823
same,normalized growth,"locus YOR329C, strain SCD5, hits give low values",0.977
same,normalized growth,"locus YPL031C, strain PHO85, hits give low values",0.891
same,normalized growth,"locus YPL153C, strain RAD53, hits give low values",0.91
same,normalized growth,"locus YPL204W, strain HRR25, hits give low values",0.899
same,normalized growth,"locus YPL209C, strain IPL1, hits give low values",0.974
same,normalized growth,"locus YPL256C, strain CLN2, hits give low values",0.8 (active)
same,normalized growth,"locus YPR025C, strain CCL1, hits give low values",0.981
same,normalized growth,"locus YPR106W, strain ISR1, hits give low values",0.958
same,normalized growth,"locus YPR111W, strain DBF20, hits give low values",0.94
same,normalized growth,"strain NNK1, hits give low values",0.962
same,normalized growth,"strain TSCII, hits give low values",0.96
